The entries come from a sample that favours hits as a whole.
Pf Dd2 growth = blocks in vitro growth of P. falciparum Dd2; P. falciparum Dd2 growth, SYBR Green, 72 h; Potency, µM (titrated, usually from 28.9 µM), without a hit: at the top dose activity, negative = inhibition, most hits filed as inhibitors; actives 4.3% (n = 120,000); AID 1347417; active = well fitted inhibition curve with a large enough effect;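 note: plate controls were DMSO vehicle for no effect and reference drug for full effect; nearly all actives have a fitted effect of over 65% in size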
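Readout: SYBR Green fluorescence, 485 nm excitation, 535 nm emission, after ~16 h lysis at 37C. Before that, Dd2-infected red cells (2.5% hematocrit) grew 72 h with compound, 29 uM top final concentration.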
Starred values were filed as active, the others as inactive; i = inactive; [ ] = remark or other dose. Potency is the fitted concentration of half-maximal effect.

SMILES | Pf Dd2 growth
CCc1ccc(C(=O)c2cnc3ccc(C)cc3c2S(=O)(=O)c2ccc(OC)cc2)cc1 | 11µM*
O=[N+]([O-])c1ccc(Cl)nc1N1CC2CCC(C1)N2CC(F)(F)F | -24%
CCc1ccc(-c2nc(CSCC(=O)N3CCN(c4ccc(F)cc4)CC3)c(C)o2)cc1 | i
NC(=O)Cc1c[nH]c2ncc(-c3cccc(CO)c3)cc12 | -1%[44.1 µM]
O=C1CCN(Cc2cccnc2)CCCC(C(=O)NCCCn2cccn2)CCN1 (stereo not given) | 8%
O=C(COc1ccccc1Cl)Nc1ccc2nc(SCC(=O)N3CCOCC3)sc2c1 | -4%
Cc1ccccc1C(=O)N1CCC2(CC1)CC(=O)N(c1ccccc1)c1ccccc1O2 | i
COc1ccc(S(=O)(=O)c2c(O)c3ccc(C(=O)NCc4ccc(F)cc4)cc3[nH]c2=O)cc1 | -17%
CC1(C)[C@H](Cc2cc(CN3CCCCC3)on2)C[C@@H]1NC(=O)c1ccccc1 | -5%[44.1 µM]
c1cn(CCN2CCCC2)c(-c2cc3n(n2)CCNC3)n1 | -2%
CN(C)c1ccc(CNC(=O)CCCN2C(=O)CCn3nc(-c4cccn4C)cc32)cc1 | -2%
CC(=O)N[C@H]1C[C@@H](Cc2cc(CC(C)C)on2)C1(C)C | -11%[44.1 µM]
CN1CCN(C(CN)C2CCCCC2)CC1 (stereo not given) | 28µM*
Cc1cccc(-c2nc(Cn3c(SCc4cccc(C(F)(F)F)c4)nc4ccncc43)c(C)o2)c1 | -1%
NC(=O)c1cccc(CN2CCC3(CC2)Cc2ccccc2N(C(=O)c2ccc(Cl)cc2)C3)c1 | 11µM*
CN1C(=O)C2(CCN(C(=O)C3CCCC3)CC2)c2ccccc21 | 13%
Cc1nnc(-c2cc(-c3cccc(F)c3)ccn2)n1CCc1ccccc1 | -11%[44.1 µM]
CCOC(=O)c1c(NC(=O)c2ccc(Br)cc2)sc2c1CCCC2 | 1%
COc1ccc(NC(=O)CCC2CCCN(C(=O)c3ncoc3C)C2)c(C)c1 (stereo not given) | 31%
CCOc1ccc(OCC)c(NC(=O)C2CCCN(S(=O)(=O)c3ccc(C)cc3)C2)c1 (stereo not given) | i
O=C(NCCCN1CCCc2ccccc21)c1ccc(N2CC3CC(C2)[C@H]2CCCC(=O)N2C3)nc1 (stereo not given in full) | 11µM*
CN(CC(=O)N1CCN(Cc2ccccc2)CC(O)C1)C1CCCC1 (stereo not given) | 8.9µM*
Cc1nc(C(=O)NC2CC(c3cc(N4CCC(O)C4)ncn3)C2)cs1 (stereo not given) | -31%
COc1cccc(C(=O)NCC2Cn3cccc3C(=O)N2CC(C)C)c1 (stereo not given) | i
O=C(Cc1ccc(F)cc1)N1CCN(c2cc(C(F)(F)F)ncn2)CC1 | i
SMILES | Pf Dd2 growth
COc1ccc(C(=O)N2CCCN(S(=O)(=O)c3ccccc3)CCC(=O)NCC2)cc1 | i
CCC1(C(=O)NCc2ccc(N3CCC(C)CC3)cc2)CCCCC(=O)N1 (stereo not given) | -4%
CCOc1ccc(C(=O)N2CCN(c3cc(-c4ccc(F)cc4)[nH]n3)CC2)cc1OCC | i
COc1cccc(-c2nc(N3CCOCC3)cc3c2CN(Cc2ccccc2)C3=O)c1OC | 11µM*
Cc1cc(NC(=O)Nc2nnc(N(C)C3CCCCC3)s2)ccc1Br | -23%[5.79 µM]
CCn1cc(C(=O)N2CCN(c3ccc(C)cc3)C(C)C2)c(=O)c2cc(S(=O)(=O)N3CCCC3)ccc21 (stereo not given) | 20%
COc1ccc(N2C(=O)CSC23C(=O)N(Cc2ccccc2F)c2ccccc23)cc1Cl (stereo not given) | i
COc1ccc(C)cc1Nc1nc(N)c2cc(OC)c(OC)cc2n1 | 2.8µM*
Cc1ccc(C)c(NC(=O)CN2C(=O)C(C)(C)c3ccccc32)c1 | 10%
CCC(=O)NCc1cccnc1Oc1ccccc1OC | 5%
Cc1cccc(OCC(=O)NCc2nnc3ccc(-c4ccccc4)nn23)c1 | i
COc1ccccc1CN1C(=O)C(=O)c2cccc(C)c21 | 29%
c1cncc(Nc2cc3c(cn2)CN(Cc2ccc4[nH]ccc4c2)CCN3)c1 | 2.8µM*
COCCN1C(=O)[C@H]2CN(Cc3ccccc3OC(F)(F)F)C[C@H]2C1=O | 50%
CCc1cccc(C)c1NC(=O)C1CCN(S(=O)(=O)c2cc(Br)cc3c2N(C(C)=O)CC3)CC1 | -25%
CCOC(=O)c1[nH]c(C)c(CCC(=O)NCc2cccc(Cl)c2)c1C | -16%
Cc1ccc(C(=O)N2CCCC3(CNc4ccccc4[S+](=O)([O-])N3)C2)cc1 (stereo not given) | -11%
CCN1CCN(C(=O)c2ccc3nccn3c2)CC1 | 26%[44.1 µM]
CCN(CC)C1CCOC2(CCN(C(=O)C3CC3)CC2)C1 (stereo not given) | 7%
CCOCCn1c(=O)[nH]c2cc(C(=O)NCc3cc(=O)[nH]c(C)n3)ccc21 | -10%
